# According to the supplement of paper PMC7393113:
# Counter-ions that a name gives are not always drawn. ± gives the standard deviation of the averaged measurements.
# System: iBMDM (immortalised mouse bone-marrow-derived macrophages), LPS-stimulated
# Assay: mitochondrial superoxide (MitoSOX fluorescence) fold increase over unstimulated control; higher = more LPS-induced mitochondrial ROS (less inhibition)
# Details: inhibitor concentration: 500 nM, LPS: 100 ng/ml
# Method in brief: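 Cells were immortalised mouse bone-marrow-derived macrophages, plated in triplicate and switched to phenol-red-free 1% FCS/DMEM for 20 h. Kinase inhibitors (500 nM, 30 min) preceded MitoSox loading (1 μM, 10 min) and LPS addition (100 ng/ml), with 510/580 nm fluorescence read every 60 min for 4 h. Mitochondrial superoxide is reported as averaged fold induction over untreated macrophages.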
Structure (SMILES),mitochondrial superoxide (time after LPS: 1 h),mitochondrial superoxide (time after LPS: 2 h),mitochondrial superoxide (time after LPS: 4 h)
CO[C@H]1C[C@@H]2CC[C@@H](C)[C@@](O)(O2)C(=O)C(=O)N2CCCC[C@H]2C(=O)O[C@H]([C@H](C)C[C@@H]2CC[C@@H](OC(=O)C(C)(CO)CO)[C@H](OC)C2)CC(=O)[C@H](C)/C=C(\C)[C@@H](O)[C@@H](OC)C(=O)[C@H](C)C[C@H](C)/C=C/C=C/C=C/1C,1.55 ± 0.051,1.65 ± 0.098,1.75 ± 0.089
O=C1NC(=O)/C(=C/c2ccc3c(c2)OC(F)(F)O3)S1,1.26 ± 0.032,1.4 ± 0.033,1.51 ± 0.068
CN1CCN(c2cccc(Nc3nc4c(-c5ccc(S(C)(=O)=O)cc5)cccn4n3)c2)CC1,1.28 ± 0.037,1.45 ± 0.058,1.65 ± 0.051
CCOc1ccn(-c2ccc(F)cc2)c(=O)c1C(=O)Nc1ccc(Oc2ccnc(N)c2Cl)c(F)c1,1.25 ± 0.045,1.28 ± 0.084,1.28 ± 0.017
COc1cc(Nc2c(C#N)cnc3cc(OCCCN4CCN(C)CC4)c(OC)cc23)c(Cl)cc1Cl [Bosutinib (SKI-606)],1.58 ± 0.017,1.66 ± 0.056,1.81 ± 0.04
CN1CCC(CNc2ccc3ncc(-c4cccc(OC(F)(F)F)c4)n3n2)CC1 [SGI-1776 free base],1.13 ± 0.048,1.22 ± 0.052,1.33 ± 0.071
Cc1cc([C@@H](C)Nc2ccccc2C(=O)O)c2nc(N3CCOCC3)cc(=O)n2c1,1.14 ± 0.043,1.22 ± 0.077,1.21 ± 0.027
NC1(c2ccc(-c3nc4ccn5c(=O)[nH]nc5c4cc3-c3ccccc3)cc2)CCC1,1.26 ± 0.036,1.34 ± 0.065,1.47 ± 0.14
Cc1cc(Nc2ncnc3ccc(-c4ccc(CNCCS(C)(=O)=O)o4)cc23)ccc1Oc1ccn2ncnc2c1 [HER2-Inhibitor-1],1.26 ± 0.072,1.34 ± 0.074,1.57 ± 0.063
COc1cc2ncnc(Nc3ccc(F)c(Cl)c3)c2cc1OCCCN1CCOCC1 [Gefitinib (ZD1839)],1.6 ± 0.048,1.71 ± 0.044,1.77 ± 0.025
O=C(Nc1c[nH]nc1-c1nc2ccc(CN3CCOCC3)cc2[nH]1)NC1CC1,1.34 ± 0.02,1.42 ± 0.033,1.51 ± 0.036
CC1=C(C(=O)Nc2cc3cn[nH]c3cc2F)C(c2ccc(C(F)(F)F)cc2)CC(=O)N1 (stereo unspecified),1.23 ± 0.085,1.26 ± 0.033,1.35 ± 0.057
C[C@@H](N)[C@H]1CC[C@H](C(=O)Nc2ccncc2)CC1,1.56 ± 0.061,1.67 ± 0.11,1.71 ± 0.065
CNC(=O)c1cc(Oc2ccc(NC(=O)Nc3cc(C(C)(C)C)nn3-c3ccc4ncccc4c3)c(F)c2)ccn1 [DCC-2036 (Rebastinib)],1.17 ± 0.012,1.33 ± 0.075,1.6 ± 0.03
Oc1ccc2ccccc2c1SSc1c(O)ccc2ccccc12,1.17 ± 0.049,1.22 ± 0.04,1.32 ± 0.015
COc1ccc(F)c(F)c1C(=O)c1cnc(NC2CCN(S(C)(=O)=O)CC2)nc1N,1.28 ± 0.081,1.57 ± 0.13,1.8 ± 0.14
O=C(Nc1cccc(Nc2ncc(Br)c(NCCc3cnc[nH]3)n2)c1)N1CCCC1,1.13 ± 0.088,1.11 ± 0.043,1.16 ± 0.04
O=C1c2ccccc2-c2n[nH]c3cccc1c23,1.12 ± 0.027,1.2 ± 0.15,1.3 ± 0.13
CCN(CC)CCCC(C)Nc1nc(C)cc(Nc2ccc3nc(C)cc(N)c3c2)n1 (stereo unspecified),1.35 ± 0.041,1.53 ± 0.051,1.65 ± 0.15
Cc1ccc(NC(=O)c2cccc(C(C)(C)C#N)c2)cc1Nc1ccc2ncn(C)c(=O)c2c1,1.07 ± 0.05,1.14 ± 0.084,1.349 ± 0.011
CC(C)(C)c1cc(/C=C(\C#N)C(N)=S)cc(C(C)(C)C)c1O [Tyrphostin AG 879],1.37 ± 0.06,1.42 ± 0.037,1.61 ± 0.037

Structure (SMILES),mitochondrial superoxide (time after LPS: 1 h),mitochondrial superoxide (time after LPS: 2 h),mitochondrial superoxide (time after LPS: 4 h)
C#Cc1cccc(Nc2ncnc3cc4c(cc23)OCCOCCOCCO4)c1 [Icotinib],1.16 ± 0.036,1.19 ± 0.021,1.31 ± 0.02
N#Cc1ccc2[nH]c(O)c(-c3ccc(CN4CCOCC4)cn3)c2c1,1.08 ± 0.043,1.24 ± 0.097,1.38 ± 0.045
COc1cc2ncnc(Nc3cccc(Cl)c3)c2cc1OC [AG-1478 (Tyrphostin AG-1478)],1.11 ± 0.082,1.54 ± 0.039,1.65 ± 0.057
Cn1cnc(-c2cc3nccc(Oc4ccc(NC(=S)NC(=O)Cc5ccccc5)cc4F)c3s2)c1,1.06 ± 0.021,1.14 ± 0.057,1.26 ± 0.059
CCCCCCCCc1ccc(CCC(N)(CO)CO)cc1 [Fingolimod (FTY720) HCl],1.15 ± 0.043,1.19 ± 0.071,1.31 ± 0.038
COc1cc(CCc2cc(NC(=O)c3ccc(N4CC(C)NC(C)C4)cc3)n[nH]2)cc(OC)c1 (stereo unspecified),1.26 ± 0.04,1.42 ± 0.032,1.53 ± 0.092
CS(=O)(=O)c1cccc(CNc2nc(Nc3ccc4c(c3)CCC(=O)N4)ncc2C(F)(F)F)c1,1.2 ± 0.044,1.24 ± 0.056,1.3 ± 0.014
NC(=O)Nc1cc(-c2cccc(F)c2)sc1C(=O)N[C@H]1CCCNC1,1.08 ± 0.056,1.11 ± 0.028,1.25 ± 0.1
CC(C)(C)Cn1c(N)nc2ccc(-c3[nH]c(C(C)(C)C)nc3-c3ccc(F)cc3)nc21,1.111 ± 0.0047,1.17 ± 0.032,1.33 ± 0.066
c1cncc(CN2CCC(n3ncc4c(N5CCOCC5)nc(-c5ccc6[nH]ccc6c5)nc43)CC2)c1,1.34 ± 0.059,1.48 ± 0.077,1.66 ± 0.063
C[S+]([O-])c1ccc(-c2nc(-c3ccc(F)cc3)c(-c3ccncc3)[nH]2)cc1 (stereo unspecified),1.39 ± 0.14,1.5 ± 0.16,1.6 ± 0.18
CN(C)C1CCN(C(=O)c2ccc(NC(=O)Nc3ccc(-c4nc(N5CCOCC5)nc(N5CCOCC5)n4)cc3)cc2)CC1,1.1 ± 0.061,1.29 ± 0.014,1.58 ± 0.095
C#Cc1cccc(Nc2ncnc3cc(OCCOC)c(OCCO)cc23)c1,1.16 ± 0.089,1.2 ± 0.038,1.3 ± 0.14
O=C(Nc1cccc(Cl)c1)Nc1ncc(CCNc2ncnc3ccsc23)s1 [SNS-314 Mesylate],1.32 ± 0.029,1.36 ± 0.048,1.42 ± 0.08
Cc1nc(NC(=O)N2CCC[C@H]2C(N)=O)sc1-c1ccnc(C(C)(C)C(F)(F)F)c1,1.3 ± 0.032,1.46 ± 0.052,1.7 ± 0.057
CCc1cc2c(cc1N1CCC(N3CCOCC3)CC1)C(C)(C)c1[nH]c3cc(C#N)ccc3c1C2=O,1.26 ± 0.097,1.4 ± 0.066,1.64 ± 0.12
Cn1cnc2c(F)c(Nc3ccc(Br)cc3Cl)c(C(=O)NOCCO)cc21 [Selumetinib (AZD6244)],1.45 ± 0.037,1.51 ± 0.031,1.61 ± 0.081
CCCCCCCCCCCCc1ccc(S(=O)(=O)Nc2nncs2)cc1,1.21 ± 0.041,1.2 ± 0.016,1.2 ± 0.038
NC(=O)c1ncn([C@@H]2O[C@H](CO)[C@@H](O)[C@H]2O)c1N [Acadesine],1.108 ± 0.0017,1.2 ± 0.043,1.36 ± 0.027
O=C(O)c1ccc(Nc2ncc3c(n2)-c2ccc(Cl)cc2C(c2c(F)cccc2F)=NC3)cc1,1.37 ± 0.045,1.45 ± 0.044,1.46 ± 0.052
C=CC(=O)N1CCC[C@@H](n2nc(-c3ccc(Oc4ccccc4)cc3)c3c(N)ncnc32)C1,1.26 ± 0.099,1.32 ± 0.041,1.46 ± 0.043
